Screening results: PubChem, several laboratories
Sampled rows, rich in hits. Any-hit rate of the full collection: about 3.8%.
PAFAH1B2 FP inh: PAFAH1B2 enzyme inhibitors, primary screen, biochemical, fluorescence polarization, human. Platelet-activating factor acetylhydrolase IB subunit alpha2 (Homo sapiens), P68402. recombinant PAFAH1B2, FP-rhodamine activity probe. inhibition, % at 3.39 µM. 340,000 compounds, 1.2% hits. AID 492953, 2010;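 active = inhibition above the mean of all tested compounds plus 3 SD, cut at about 24% in these data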
Target sequence (P68402 whole entry, looked up): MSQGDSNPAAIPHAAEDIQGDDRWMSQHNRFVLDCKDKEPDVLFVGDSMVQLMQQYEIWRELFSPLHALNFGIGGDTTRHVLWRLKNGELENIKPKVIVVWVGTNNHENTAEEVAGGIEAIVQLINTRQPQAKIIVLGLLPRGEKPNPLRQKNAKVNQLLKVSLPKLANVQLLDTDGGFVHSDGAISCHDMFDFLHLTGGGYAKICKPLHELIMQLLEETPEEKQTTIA
pPAFAH inh: pPAFAH enzyme inhibitors, primary screen, biochemical, fluorescence polarization, human; Platelet-activating factor acetylhydrolase (Homo sapiens), Q13093; recombinant pPAFAH, FP-rhodamine probe fluorescence polarization; inhibition, % at 3.39 µM; 330,000 compounds, 1.5% hits; AID 463082, 2010;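 active = inhibition above the mean inhibition across the screen plus 3 SD, cut at about 25% in these data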;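 note: inhibitors block binding of the rhodamine activity-based probe so polarization drops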
PfM18AAP inh: PfM18AAP inhibitors, malaria aminopeptidase, primary screen, biochemical, QFRET, recombinant enzyme. AID 1822, 2009. inhibition, % at 7.35 µM. 290,000 compounds, 1.2% hits. H-Glu-NHMec fluorogenic cleavage. M18 aspartyl aminopeptidase (Plasmodium falciparum 3D7);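 active = inhibition above the campaign mean inhibition over all tested compounds plus 3 SD, cut at about 28% in these data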
DSG3 Ab inh: inhibitors of pemphigus antibody binding to DSG3, primary screen, biochemical, bead-based, flow cytometry, scFv-GFP; Desmoglein-3 (Homo sapiens), P32926; DSG3-coupled beads, scFv-anti-DSG3-GFP binding; stronger effect = lower value; binding (percent of control), % at 10 µM; 310,000 compounds, 0.48% hits; AID 588358, 2011;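 active = binding more than 3 SD below its plate's average and above zero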
PAFAH2 inh: PAFAH2 enzyme inhibitors, primary screen, biochemical, fluorescence polarization, human; Platelet-activating factor acetylhydrolase 2, cytoplasmic (Homo sapiens), Q99487; recombinant PAFAH2, FP-rhodamine activity probe; inhibition, % at 3.39 µM; 340,000 compounds, 0.99% hits; AID 492956, 2010;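 active = inhibition above the mean over all tested compounds plus 3 SD, cut at about 30% in these data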;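 note: inhibitors block probe labeling of enzyme so polarization drops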
PAFAH1B3 inh: PAFAH1B3 enzyme inhibitors, primary screen, biochemical, fluorescence polarization, human; 340,000 compounds, 0.28% hits; AID 492972, 2010; Platelet-activating factor acetylhydrolase IB subunit alpha1 (Homo sapiens), Q15102; recombinant PAFAH1B3, FP-rhodamine probe; inhibition, % at 3.39 µM;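 active = inhibition above the screen-wide average of all tested compounds plus 3 SD, cut at about 25% in these data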
Target sequence (Q15102 whole entry, looked up): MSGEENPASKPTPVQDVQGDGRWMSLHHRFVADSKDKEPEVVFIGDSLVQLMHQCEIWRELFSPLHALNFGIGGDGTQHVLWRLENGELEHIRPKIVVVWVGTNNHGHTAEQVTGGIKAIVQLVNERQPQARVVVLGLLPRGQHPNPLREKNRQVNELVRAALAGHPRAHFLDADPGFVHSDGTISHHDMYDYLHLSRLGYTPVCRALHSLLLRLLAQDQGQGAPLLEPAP
Hits are given with their value.

How did O=c1[nH]c2ccc(S(=O)(=O)Nc3ccc(Br)cc3)cc2[nH]1 do in these assays?
PAFAH1B2 FP inh: inactive; pPAFAH inh: inactive; PfM18AAP inh: inactive; PAFAH2 inh: inactive; PAFAH1B3 inh: inactive

What do the screens show for `Cc1cccc(C(=O)OC(C)C(=O)Nc2ccc(S(=O)(=O)N3CCCC3)cc2)c1O` (centres undefined)?
PAFAH1B2 FP inh: inactive; pPAFAH inh: inactive; DSG3 Ab inh: inactive; PAFAH2 inh: inactive; PAFAH1B3 inh: inactive

Results for O=C(Nn1cnnc1)C1CCCN1S(=O)(=O)c1ccc(F)cc1 (centres undefined) ?
PAFAH1B2 FP inh: inactive; pPAFAH inh: inactive; PfM18AAP inh: inactive; DSG3 Ab inh: inactive; PAFAH2 inh: inactive; PAFAH1B3 inh: inactive

Results for CCOc1ccc(NC(=O)CN(C)C(=O)Cc2ccc3c(c2)OCCO3)cc1OCC ?
DSG3 Ab inh: inactive

What do the screens show for `COc1ccc(N2CC(C(=O)Nc3ccc(S(=O)(=O)N4CCCCC4)cc3)CC2=O)cc1` (centres undefined)?
PAFAH1B2 FP inh: inactive; pPAFAH inh: inactive; PfM18AAP inh: inactive; DSG3 Ab inh: inactive; PAFAH2 inh: inactive; PAFAH1B3 inh: inactive

What do the screens show for `Cc1cc(NC(=O)CSc2ncnc3sccc23)no1`?
PAFAH1B2 FP inh: inactive; pPAFAH inh: inactive; PfM18AAP inh: inactive; DSG3 Ab inh: inactive; PAFAH2 inh: inactive; PAFAH1B3 inh: inactive

How did Cc1ccc(N2CC(C(=O)OCC(=O)Nc3c(C)cccc3C)CC2=O)cc1 (centres undefined) do in these assays?
DSG3 Ab inh: inactive

Results for O=C1N(c2ccccc2)C(c2ccccc2)C12CCCCC2 (centres undefined) ?
PAFAH1B2 FP inh: 32; pPAFAH inh: inactive; DSG3 Ab inh: inactive; PAFAH2 inh: inactive; PAFAH1B3 inh: inactive

How did COc1ccc(N2CCC(CNC(=O)Nc3cccc(OC)c3)C2)cc1 (centres undefined) do in these assays?
PAFAH1B2 FP inh: inactive; pPAFAH inh: inactive; PfM18AAP inh: inactive; DSG3 Ab inh: inactive; PAFAH2 inh: inactive; PAFAH1B3 inh: inactive

How did O=C(Nc1cc(S(=O)(=O)Nc2ccc(Cl)cc2)ccc1O)c1ccc(S(=O)(=O)N2CCCCCC2)cc1 do in these assays?
PAFAH1B2 FP inh: inactive; pPAFAH inh: 30; PfM18AAP inh: inactive; DSG3 Ab inh: inactive; PAFAH2 inh: inactive; PAFAH1B3 inh: inactive

Results for COc1ccccc1NS(=O)(=O)c1ccc(O)c(C(=O)OCC(=O)Nc2ccccc2F)c1 ?
PAFAH1B2 FP inh: inactive; pPAFAH inh: inactive; PfM18AAP inh: inactive; DSG3 Ab inh: inactive; PAFAH2 inh: 34; PAFAH1B3 inh: inactive

Results for CCn1c(N)nc2c1c(=O)n(C)c(=O)n2C ?
PAFAH1B2 FP inh: inactive; pPAFAH inh: inactive; PfM18AAP inh: inactive; DSG3 Ab inh: inactive; PAFAH2 inh: inactive; PAFAH1B3 inh: inactive

What do the screens show for `Cc1ccc([N+](=O)[O-])cc1-c1ccc(/C=C(\C#N)c2[nH]nc(N)c2C#N)o1`?
PAFAH1B2 FP inh: inactive; pPAFAH inh: 30; PfM18AAP inh: inactive; DSG3 Ab inh: 86; PAFAH2 inh: inactive; PAFAH1B3 inh: inactive

Results for Cc1cccn2c(CNCCc3ccco3)c(C(=O)N3CCOCC3)nc12 ?
PAFAH1B2 FP inh: inactive; PfM18AAP inh: inactive; PAFAH2 inh: inactive; PAFAH1B3 inh: inactive

Results for CN(C)c1ccc(C(=O)OCC(=O)NCCCc2ccccc2)cc1 ?
PAFAH1B2 FP inh: inactive; pPAFAH inh: 33; PfM18AAP inh: inactive; DSG3 Ab inh: inactive; PAFAH2 inh: 85; PAFAH1B3 inh: inactive

Results for COc1ccc(Nc2nc(Nc3ccc(OC)cc3)nc(SC3=NCCS3)n2)cc1 ?
PAFAH1B2 FP inh: inactive; pPAFAH inh: 34; PfM18AAP inh: inactive; DSG3 Ab inh: inactive; PAFAH2 inh: inactive; PAFAH1B3 inh: inactive

What do the screens show for `Cc1cc[n+](-c2[nH]c(=O)sc2/C=N/N=C(\[O-])c2ccncc2)cc1C`?
PAFAH1B2 FP inh: inactive; pPAFAH inh: inactive; PfM18AAP inh: 28.6; DSG3 Ab inh: inactive; PAFAH2 inh: inactive; PAFAH1B3 inh: inactive

Results for N#C/C(=C/c1cn[nH]c1-c1ccc(Br)cc1)C(=O)O ?
PAFAH1B2 FP inh: 30; pPAFAH inh: inactive; PfM18AAP inh: inactive; PAFAH2 inh: inactive; PAFAH1B3 inh: inactive

How did Nc1cc(S(=O)(=O)Nc2ccc(Cl)cc2)ccc1N1CCOCC1 do in these assays?
PAFAH1B2 FP inh: inactive; pPAFAH inh: 25.0; PfM18AAP inh: inactive; DSG3 Ab inh: inactive; PAFAH2 inh: inactive; PAFAH1B3 inh: inactive
